D1 ag – Allosteric Agonists of the Human D1 Dopamine Receptor: qHTS; D(1A) dopamine receptor (Homo sapiens), P21728; HEK293 T-REx D1 cells, calcium flux, agonist mode; activation, % at 2 µM; 360,000 tested, 1% active; in the data active means activation above about 30%; further: 0% is about no effect
Target sequence (P21728 whole entry, looked up): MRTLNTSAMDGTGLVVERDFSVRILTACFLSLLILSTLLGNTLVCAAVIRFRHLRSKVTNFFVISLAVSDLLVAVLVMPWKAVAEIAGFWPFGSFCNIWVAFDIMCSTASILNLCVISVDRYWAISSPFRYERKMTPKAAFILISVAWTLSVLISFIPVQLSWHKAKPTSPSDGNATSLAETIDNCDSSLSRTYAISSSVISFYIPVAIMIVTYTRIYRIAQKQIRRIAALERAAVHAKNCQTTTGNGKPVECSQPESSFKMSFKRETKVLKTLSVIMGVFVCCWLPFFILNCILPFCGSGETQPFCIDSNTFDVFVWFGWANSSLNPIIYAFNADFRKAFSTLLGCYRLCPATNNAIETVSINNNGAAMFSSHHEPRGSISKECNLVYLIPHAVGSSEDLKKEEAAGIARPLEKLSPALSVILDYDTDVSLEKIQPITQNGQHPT
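Inducible HEK293 T-REx D1 cells, force-coupled to calcium signalling, were plated at 4000 cells/well with tetracycline and held overnight at 30 C. After no-wash calcium dye loading, compound-evoked calcium rise over 180 s flagged agonists.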
D1 PAM – Potentiators of Human D1 Dopamine Receptor: qHTS. D(1A) dopamine receptor (Homo sapiens), P21728. HEK293 TREx D1 cells, calcium flux, dopamine EC20 potentiation. potentiation, % at 10 µM. 360,000 tested, 0.036% active. AID 504651, 2011; in the data active means potentiation above about 30%; further: 0% is about no effect
D1 antag – Antagonist of Human D 1 Dopamine Receptor: qHTS. D(1A) dopamine receptor (Homo sapiens), P21728. HEK293 TREx D1 cells, calcium flux, dopamine EC80; stronger effect = lower value. activity change, negative = inhibition, % at 10 µM. 360,000 tested, 3.2% active; in the data active means activity change below about -30%; further: on the % scale 0 is the no-effect control and ±100 the full control effect
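Allosteric or orthosteric antagonism assessed as attenuation of the calcium response to EC80 dopamine, added 180 s after compound, in induced HEK293 Trex D1 cells loaded with no-wash calcium dye.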
D3 antag – qHTS of D3 Dopamine Receptor Antagonist: qHTS; D(3) dopamine receptor (Homo sapiens), P35462; D3R cells, DiscoveRx beta-arrestin luminescence, antagonist mode; stronger effect = lower value; max response, negative = inhibition, %; 360,000 tested, 2.5% active; AID 652054, 2013; in the data active means max response below about -50%; inconclusive means no clear call, values can overlap the other calls; further: on the % scale 0 is the no-effect control and ±100 the full control effect
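Cells expressing the human receptor were seeded at 1500 cells/well, incubated overnight at 37 degrees C in 5% CO2, then exposed to library compounds with dopamine controls for 90 minutes at 37 degrees C before luminescent detection.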
Chronic BCR inh – qHTS Assay to Find Inhibitors of Chronic Active B-Cell Receptor Signaling; AID 493014, 2011; Potency, µM (highest dose often 46.1 µM), inactives show at the top dose activity change, negative = inhibition, usual class: inhibitors; ABC-DLBCL IkBa-CBG/CBR reporter, luminescence ratio, 4 h; 340,000 tested, 0.05% active; active means well fitted inhibition curve with a large enough effect in the signal ratio, with a control signal flat, not every such curve was filed as active; inconclusive means small, poorly fitted or top-dose-only effect, or effect the other way, or a change in a side signal; the % refers to the signal ratio;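 further: potency means the concentration at half of the fitted maximal effect; plate controls were basal doxycycline-induced cells for no effect and cells given 10 µM MG132 for full effect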
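Concentration-response series (up to 46 uM) were applied to TMD8 dual-reporter cells for 4 h at 37C with doxycycline. Green/red ratio, after filter-overlap correction, defined %Activity; red signal alone was normalised to basal cells and zero luminescence.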
DRD3 agonist – qHTS of D3 Dopamine Receptor Agonist: qHTS. D3R DiscoveRx beta-arrestin cells, luminescence, 90 min. max activation, %. 410,000 tested, 0.58% active; in the data active means max activation above about 30%; further: 0% is about no effect
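Cells at 1500/well, incubated overnight, then treated with pinned compounds (dopamine as control) for 90 min at 37 degrees C. DiscoveRx reagent added for 30 - 60 minutes at room temperature; luminescence read.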
* marks the source's active call; other numbers are inactive results; ? = inconclusive; . = no result given. The list is not random: actives were taken first. Their share in the collection is about 6%.

SMILES	D1 ag	D1 PAM	D1 antag	D3 antag	Chronic BCR inh	DRD3 agonist
COc1ccc(CNC(=O)c2cc3oc4ccccc4c3n2C)cc1OC	5	-7	3	.	.	2
CCOc1ccc(/C=N/NC(=O)c2ccccc2Cl)cc1CN1CC2CC(C1)c1cccc(=O)n1C2 (stereo unspecified)	-2	-1	.	-85*	?	-94
O=C(NNC(=O)c1cccc(O)c1)Nc1ccc([N+](=O)[O-])cc1	3	16	2	-57*	?	-6
CCCCNCCCOc1cccc(Cl)c1Cl	18	-5	-3	-81*	?	-21
CN(C)c1ccc(NC(=O)CN2CCC(O)(c3ccccc3)CC2)cc1	2	-5	-5	-79*	2%	-17
Cc1ccc(NC(=O)c2cnn(-c3ccc(C)c(C)c3)c2C2CCN(C(=O)OC(C)(C)C)CC2)c(C)c1	3	-2	-2	.	.	1
C=CCOC1=CS(=O)(=O)N(Cc2ccc(Br)cc2)c2ccc(Br)cc21	.	.	.	-4	5%	42*
Cc1ccc(CNC(=O)C2CCC(CNS(=O)(=O)c3cccc4cccnc34)CC2)cc1 (stereo unspecified)	8	-5	0	8	-11%	20
CSc1ccc(CNc2nc3ccccc3n3cnnc23)cc1	3	8	28	-10	?	-1
CC(Oc1ccc(F)cc1)C(=O)Nc1nc(-c2ccc(F)cc2)ns1 (stereo unspecified)	18	-1	-21	.	.	-9
CCOc1ccc(OCCNC2CCCC2)cc1	4	-11	1	-60*	-7%	-3
CCC(C)c1ccc(S(=O)(=O)Nc2cccnc2)cc1 (stereo unspecified)	18	-3	-51*	9	-1%	-3
Cc1ccc(C(=O)NC(C)CCc2ccccc2)cc1[N+](=O)[O-] (stereo unspecified)	17	-6	-62*	-21	?	-6
CC(C)Sc1nc(N)c2c3c(sc2n1)CN(C)CC3	4	1	-13	-58*	0%	-14
COc1ccc(NCc2cc3cc4c(cc3n(CC(=O)Nc3ccc(C)cc3)c2=O)OCO4)cc1	57*	0	2	.	.	-8
O=C(NCCCN1CCN(CCCNC(=O)c2cccc([N+](=O)[O-])c2)CC1)c1cccc([N+](=O)[O-])c1	0	0	-30	-3	3%	-3
CC(C)c1ccc(S(=O)(=O)/N=C2/C=C(Sc3ncn[nH]3)C(=O)c3ccccc32)cc1	0	8	-5	-75*	?	-6
CCOC(=O)c1ccc(NC(=O)c2ccc3c(c2)c(C)c(C)n3Cc2ccc(F)cc2)cc1	4	-6	0	.	.	0
COc1ccc(-n2nc([N+](=O)[O-])c(=NCCc3ccc(C)cc3)n2O)cc1	1	-2	-9	-14	-17%	2
COc1ccc(-c2cc(C#N)nc(N3CCN(C)CC3)n2)cc1	0	-1	-7	?	1%	-24
CC(C)CC1C(=O)N(Cc2cn(CCC3OCCO3)nn2)CCS(=O)(=O)N1Cc1ccc(-c2ccncc2)cc1 (stereo unspecified)	.	.	.	11	.	-3
COc1ccc(SCC(O)Cn2c3ccccc3c3ccccc32)c(OC)c1 (stereo unspecified)	.	.	.	34	.	1
O=C(NNC(=O)C1COc2ccccc2O1)c1ccccc1O (stereo unspecified)	5	-6	2	8	?	32*
COc1ccc(CNC(=O)c2cc(=O)c3cc(C)ccc3o2)cc1	9	-2	-36*	-1	?	-1
O=C(NCC(c1cccnc1)N1CCc2ccccc2C1)c1ccc(F)c(F)c1 (stereo unspecified)	1	2	-4	.	.	-5
SMILES	D1 ag	D1 PAM	D1 antag	D3 antag	Chronic BCR inh	DRD3 agonist
CC(=O)N1Cc2cc(C(=O)NCC(F)(F)F)nc(-c3cccc(-c4cccnc4)c3)c2[C@@H]1CCO	.	.	.	0	.	-14
Cc1ccccc1CNC(=O)Cn1ccc2cc(S(=O)(=O)N3CCCCC3)ccc21	5	2	-1	.	.	-11
O=C(CCn1cncn1)N1CCCC(N2CCN(c3ccc(F)cc3)CC2)C1 (stereo unspecified)	1	-8	10	11	-4%	-6
Cc1cc(N2CCN(C)CC2)ccc1NC(=O)c1ccc(-c2ccc(Cl)cc2)o1	16	-4	-62*	-20	6%	-10
C/C(=N/NC(=O)c1cc(-c2ccc(Br)s2)[nH]n1)c1ccco1	0	-10	-46*	-17	?	-21
O=C(CSc1nnc(-c2ccccc2F)n1C1CC1)NC(=O)c1cccc([N+](=O)[O-])c1	2	-5	2	-57*	-1%	-54
O=S1(=O)CC(N2CCCCC2)CN1Cc1cn(Cc2ccc(Cl)cc2)nn1 (stereo unspecified)	.	.	.	19	.	4
CN(CC1CCCN(CCc2cccc(C(F)(F)F)c2)C1)C(=O)c1cc2ccccc2o1 (stereo unspecified)	3	-7	-25	-74*	-7%	-21
O=C(Nc1ccc(Cl)cc1)Nc1ccc(N2CCOCC2)cc1	9	-4	-16	-15	6%	-2
C=CCSc1nnc(NC(=O)c2nc(SCC)ncc2Cl)s1	0	-6	-2	4	20%	15
CCn1nc(C)cc1C(=O)N1CCCC(C(=O)c2ccc(Oc3ccccc3)cc2)C1 (stereo unspecified)	5	-1	-35*	14	?	1
CC1(C(=O)Nc2cccc3ccccc23)CCN1C(=O)Cc1ccccc1Cl (stereo unspecified)	.	.	.	17	.	-4
O=C(CN1CCN(c2ccccn2)CC1)Nc1ccc(OCc2ccccc2)cc1	13	-8	-24	13	0%	50*
C#CCSc1nnc(CSc2nc3ccccc3s2)n1-c1ccccc1	8	-6	-30*	17	25%	2
O=C(NCc1ccc2c(c1)OCO2)C(=O)NCC1OCCN1S(=O)(=O)c1ccc(Cl)cc1 (stereo unspecified)	3	-3	-31*	7	-8%	7
CSCCC(NS(=O)(=O)c1cccs1)C(=O)Nc1ccc(C)c(Cl)c1 (stereo unspecified)	6	-4	-39*	.	.	1
O=C(NCc1cccs1)c1ccc(CSc2nc3ccncc3n2Cc2ccccc2)cc1	21	-2	-20	.	.	-3
COc1ccc(NS(=O)(=O)c2ccc(O)c(C(=O)OCC(=O)NC(C)C3CC4CCC3C4)c2)cc1 (stereo unspecified)	11	6	14	-1	-2%	-1
O=C(Nc1ccc(Br)cc1)c1cc([N+](=O)[O-])cc([N+](=O)[O-])c1	19	-3	-37*	0	?	1
O=C(CSc1ncccn1)N/N=C/c1cccc(OC2CSC2)c1	11	-10	-36*	-12	-1%	-8
Cc1ccc(F)cc1NC(=O)CCOc1ccccc1	6	-7	-31*	7	?	9

Assay outcomes (PubChem BioAssay)
